Dicer inh: blocks human Dicer maturation of pre-miR-21 | Q9UPY3 | cat-ELCCA pre-miR-21 Dicer processing, chemiluminescence; active compounds read high | z-score at 25 µM | 47,000 compounds, 6% hits | AID 1347074; in the data active = z-score above about 3, passing the limit was not always enough;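 also: higher signal means more uncleaved substrate so more Dicer inhibition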
Each line names hits and unclear results; the compound was inactive in the other large screens. This excerpt belongs to a sample that is enriched for hits.

CCOc1cccc(C2Nc3ccc(C)cc3-c3cc(C)nn32)c1O (stereo unspecified)	none
Cc1cccc(Oc2coc3cc(OC(=O)c4ccncc4)ccc3c2=O)c1	Dicer inh 27.6
CCCc1ccc(C(=O)NN2CC(=O)N(c3cc(Cl)cc(Cl)c3)CC2=O)cc1	none
Cc1ccc2ccc(C(Nc3ccccn3)c3ccccc3)c(O)c2n1 (stereo unspecified)	Dicer inh 5.9
CCOC(=O)N1CCc2c(sc3c2C(=O)NC(c2cc(Br)ccc2OC)N3)C1 (stereo unspecified)	none
CC1(C)OC(=O)C(=Cc2ccc[nH]2)C(=O)O1	none
Cc1cc2nc(NC3=NCN(Cc4ccc5c(c4)OCO5)CN3)nc(C)c2cc1C	Dicer inh 3.21
CC1(C)CC(=O)C2=C(C1)Nc1nc(-c3cccnc3)nn1C2c1ccc(Cl)cc1 (stereo unspecified)	none
CNc1nsc(C(=O)c2ccc(C)cc2)c1N	none
CC1CN(S(=O)(=O)c2cccc(-c3cn4ccccc4n3)c2)CC(C)O1 (stereo unspecified)	none
O=C1C(=O)N(CCCN2CCOCC2)C(c2cccnc2)/C1=C(\O)c1ccc(F)cc1 (stereo unspecified)	Dicer inh 3.5
Brc1cn[nH]c1/C=N/Nc1nc(-c2ccccc2)cs1	Dicer inh 3.17
COc1ccc(N/C=C\C(=S)c2ccc(OC)cc2)cc1	none
CC1(C)OC(=O)C(=NNc2cc(C(F)(F)F)cc(C(F)(F)F)c2)C(=O)O1	Dicer inh 5.1
CCCOc1ccccc1C1C(C(=O)OCC)=C(C)NC2=C1C(=O)CC(C)(C)C2 (stereo unspecified)	none
O=C(N/N=C/c1ccccc1Cl)N/N=C/c1ccccc1Cl	Dicer inh 3.8
COc1ccc(CN2C(=O)c3oc4ccc(C)cc4c(=O)c3C2c2ccc(O)c(OC)c2)cc1 (stereo unspecified)	none
COc1ccc(Br)cc1[C@@H]1Nc2ccc(C(=O)O)cc2[C@@H]2C=CC[C@@H]21	none
CC(C)NC(=O)CSc1nnc(-c2ccc(C(C)(C)C)cc2)n1-c1ccc2c(c1)OCO2	none
N/C(Cc1csc2ccccc12)=N\O	none
C=CCn1c(NCc2ccccc2OC)nc2ccccc21	none
O=C(NCc1ccccc1)N/N=C/c1cccs1	none
Nc1c(C(=O)c2ccc(Oc3ccccc3)cc2)oc2ccccc12	Dicer inh 3.77
CC(C)S(=O)(=O)c1csc(NC(=O)Nc2ccc(Cl)cc2)c1	none
O=C1SCCC1NS(=O)(=O)c1ccccc1 (stereo unspecified)	none
FC(F)(F)c1cc(Oc2ccccc2)c2cccc(Br)c2n1	none
CCN(C(=S)Nc1cccc(C(F)(F)F)c1)c1ccccc1	none
Cc1ccn2c(-c3csc(Nc4ccc(S(=O)(=O)Nc5cc(C)on5)cc4)n3)c(C)nc2c1	none
Nc1nncn1C(=O)c1ccc2c(c1)OCO2	none
O=[N+]([O-])c1ccc(Sc2nc(-c3ccccc3)c(-c3ccccc3)[nH]2)cc1	none
O=C1Nc2ccccc2/C1=C/c1ccc2nsnc2c1	none
CC1=C(C(=O)Nc2ccccc2)S(=O)CCO1 (stereo unspecified)	Dicer inh 3.31
COc1ccc(C2CC(c3cc(Cl)ccc3O)=NN2)cc1 (stereo unspecified)	Dicer inh 5.77
Cc1onc(-c2c(Cl)cccc2Cl)c1C(=O)N1CCC(C(=O)c2ccccc2)CC1	none
Cc1ccc(S(=O)(=O)Nc2ccc(N(C)C)cc2)cc1	Dicer inh 3.77
COc1ccc(C2CC(=O)C3=C(C2)Nc2ccccc2NC3c2ccc3c(c2)OCO3)cc1OC (stereo unspecified)	none
COc1ccc(C2/C(=C(/O)c3ccc(C)cc3)C(=O)C(=O)N2CC(C)O)c(OC)c1 (stereo unspecified)	none
COc1ccc(-c2c(C)nn3c2N=C(c2ccco2)CC3c2ccccc2)cc1 (stereo unspecified)	none
Cc1ccc2cc3c(nc2c1)N(c1ccccc1)CC3	none
COc1cccc(C2Nc3ccccc3-c3cc(C)nn32)c1OC (stereo unspecified)	none
Nc1ccc(Cl)c(-c2nc3ccccc3[nH]2)c1	none
Cc1ccc(Nc2c([N+](=O)[O-])sc3ccccc23)cc1	none
Cc1ccc(-c2nc3cc(NC(=O)c4ccc([N+](=O)[O-])o4)ccc3o2)cc1Br	none
COC(=O)c1sc(NC(C)=O)nc1C	none
O=C(O)c1nccnc1C(=O)NCc1csc2ccccc12	none
O=C(c1cc(C(F)(F)F)cc(C(F)(F)F)c1)N1CCc2cc([N+](=O)[O-])ccc21	none
Cc1onc(-c2ccccc2Cl)c1C(=O)NN(C)C	none
O=C(CCc1ccccc1)Nc1nc2n(n1)C(c1ccc(F)cc1)C=C(c1ccccc1)N2 (stereo unspecified)	none
O=c1[nH]cnc2cc(-c3ccc(F)cc3)sc12	none
COc1cc(-c2nc3ccccc3c(=O)o2)ccc1OC(C)=O	none
COc1cc(CN(C(=O)c2cccc([N+](=O)[O-])c2)c2cccc(F)c2)cc(OC)c1OC	none
COc1ccccc1-c1nc2ccc(Cl)cc2c(=O)o1	none
CCOc1ccc(/C(O)=C2\C(=O)C(=O)N(c3nnc(C)s3)C2c2ccc(OC)c(OC)c2)cc1 (stereo unspecified)	none
O=S(=O)(c1cccc(Cl)c1)N1C=CC(C(F)(F)F)=NCC1	none
COCc1cc(=O)oc2cc(N)ccc12	none
O=S(=O)(c1ccc(Cl)cc1)n1cnc2ccccc21	none
COc1cc2c(cc1OC)C(c1ccccc1N)=NCC2	none
CCCC(=O)c1cc2cc(Br)ccc2oc1=O	none
CCCCCCCCC(=O)Nc1nc2c(s1)CCc1ccccc1-2	none
CN(C)c1ccc(-c2nc3n(n2)C(c2ccc(F)cc2)C2=C(CC(C)(C)CC2=O)N3)cc1 (stereo unspecified)	Dicer inh 4.6
O=C(O)[C@H]1CCCC[C@H]1C(=O)NCCC1=CCCCC1	none
Cc1c(Cl)cccc1NC(=S)N(N)CCO	none
CCOC(=O)Oc1ccc2c(=O)c(Oc3ccc(C(C)(C)C)cc3)coc2c1	none
COC(=O)c1ccc(/C=N/Nc2ccc(C(F)(F)F)cc2)n1-c1ccc(F)cc1	none
Cc1ccc(C)c(C2Nc3ccccc3NC3=C2C(=O)CC(c2cccs2)C3)c1 (stereo unspecified)	Dicer inh 3.37
Cn1[nH]c(Nc2ccccc2Cl)c(N=Nc2ccccc2)c1=O	none
CNC(=S)N(CCS(=O)(=O)c1ccc(Cl)cc1)Cc1cccs1	Dicer inh 3.2
Cc1nc(N)nc(N/N=C/c2ccccn2)n1	none
C=CCNC(=S)NNC(=O)CNC(=O)OC(C)(C)C	none
CC1=C(C(=O)OCCOc2ccccc2)C(c2ccc(Br)cc2)C2=C(CCCC2=O)N1 (stereo unspecified)	none
CCOC(=O)CN1C(=O)C2CC=C(Cl)CC2C1=O (stereo unspecified)	Dicer inh 3.1
COc1ccc2c(c1)SC1=NS(=O)(=O)CCN12	none
CNC(=O)c1ncnnc1N(C)C(=O)NCc1ccccc1	none
COc1ccc2nc3ccccc3c(N)c2c1	Dicer inh 4
CC(C)c1cc(C(C)C)c(S(=O)(=O)N2CCCC2)c(C(C)C)c1	none
Cn1nc(-c2ccccc2)cc1NC(=O)Nc1ccc(OCc2ccccc2)cc1	none
CCCOc1ccccc1C1C(C(=O)OCC)=C(C)NC2=C1C(=O)CC(c1ccccc1)C2 (stereo unspecified)	none
Nc1ccc(-c2nc3ccc(-c4nc5ccc(N)cc5[nH]4)cc3[nH]2)cc1	none
COC(=O)c1sc(N2CCCC2)c(C#N)c1-c1cccs1	none

Bioassay records from PubChem BioAssay.
